Cycloheximide cs – counter-screen hit for Shiga toxin inhibitors, cycloheximide; cell reporter, cycloheximide protein synthesis inhibition counterscreen; max response, %; 300,000 compounds, 12% hits; in the data active = max response mostly above about 13%, no sharp cut-off; inactive = mostly below about 14%; note: read at 38.3 µM for the half of the compounds with a filed dose; 0% is about no effect
Shiga inhibitor – inhibitors of Shiga toxin in Vero cells; inhibition, % at 38.7 µM; 290,000 compounds, 9.2% hits; Vero cells, Shiga toxin protein synthesis inhibition reporter; in the data active = inhibition mostly above about 28%, no sharp cut-off; inactive = mostly below about 43%; note: 0% is about no effect
RE007 growth inh – less growth of the S. pombe RE007 Vpr strain. S. pombe RE007 Vpr strain, BacTiter-Glo ATP luminescence, 24 h. Potency, µM (series often up to 92.2 µM), for the others: at the highest dose activity change, negative = less growth, usual class: inhibitors. 360,000 compounds, 0.21% hits; active = well fitted falling curve with a large enough effect; inconclusive = small, poorly fitted or top-dose-only effect; inactive = no such curve, though single readings can be large or run the other way; note: potency is the fitted concentration of half-maximal effect; % is set by controls: 0 for no effect and ±100 for the full control effect; nearly all actives have a fitted effect of over 50% in size
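Fission yeast strain RE007, carrying one chromosomally integrated HIV-1 vpr copy, was seeded at OD 0.01 in PMG+AL medium with 23 nL pinned compound. After 24 h at 30 °C and 99% humidity, viability was read by BacTiter-Glo luminescence.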
Giardia FBPA inh-1 – inhibitors of Giardia lamblia fructose-1,6-bisphosphate aldolase; purified Giardia FBPA; 290,000 compounds, 0.71% hits; Potency, µM (top dose mostly 59.6 µM), for inactives: top-dose activity, negative = inhibition, hits mostly inhibitors; A8B2U2; note: potency is the fitted concentration of half-maximal effect; % is set by controls: 0 for no effect and ±100 for the full control effect; nearly all actives have a fitted effect of over 55% in size
Target sequence (A8B2U2 whole entry, looked up): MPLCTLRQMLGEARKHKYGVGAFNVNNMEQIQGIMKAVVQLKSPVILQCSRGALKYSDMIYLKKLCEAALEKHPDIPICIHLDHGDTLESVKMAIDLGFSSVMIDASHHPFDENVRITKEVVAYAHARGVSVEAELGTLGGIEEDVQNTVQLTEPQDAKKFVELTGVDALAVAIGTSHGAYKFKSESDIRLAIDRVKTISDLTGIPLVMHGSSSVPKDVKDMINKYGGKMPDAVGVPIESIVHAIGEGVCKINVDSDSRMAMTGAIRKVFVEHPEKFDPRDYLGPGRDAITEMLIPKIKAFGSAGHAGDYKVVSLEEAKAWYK
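40 nM FBPA preincubated 10 min at RT with compound (up to 57.5 uM final), then substrate plus GAPDH/TPI/NAD/arsenate coupling and diaphorase/resazurin added. Fluorescence read after 20 min at RT, 525/598 nm.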
LmPK inh – blocks Leishmania mexicana pyruvate kinase activity. Q27686. purified LmPK, Kinase-Glo ATP luminescence, 1 h. Potency, µM (series often up to 57.5 µM), for the others: at the top dose activity change, negative = inhibition, actives largely listed as inhibitors. 290,000 compounds, 0.37% hits; note: potency is the fitted concentration of half-maximal effect; % is set by controls: 0 for no effect and ±100 for the full control effect
Target sequence (Q27686 whole entry, looked up): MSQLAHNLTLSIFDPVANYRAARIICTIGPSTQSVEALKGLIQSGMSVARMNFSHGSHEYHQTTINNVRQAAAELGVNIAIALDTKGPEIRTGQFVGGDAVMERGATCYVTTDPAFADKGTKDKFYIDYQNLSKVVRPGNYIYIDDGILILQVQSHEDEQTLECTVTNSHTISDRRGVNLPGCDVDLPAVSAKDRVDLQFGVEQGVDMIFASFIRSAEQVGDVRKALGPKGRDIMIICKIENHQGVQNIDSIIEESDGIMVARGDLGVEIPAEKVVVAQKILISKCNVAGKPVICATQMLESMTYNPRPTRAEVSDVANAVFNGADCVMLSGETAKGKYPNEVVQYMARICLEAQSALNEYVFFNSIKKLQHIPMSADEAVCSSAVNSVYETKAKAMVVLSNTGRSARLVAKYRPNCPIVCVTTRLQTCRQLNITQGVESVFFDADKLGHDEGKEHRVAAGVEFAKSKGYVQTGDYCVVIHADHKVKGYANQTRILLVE
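Purified LmPK (0.1 nM) with 0.5 mM PEP and 0.1 mM ADP in imidazole buffer pH 7.2 with MgCl2/KCl, 1 h at room temperature. ATP formed was read by luciferase luminescence and normalized to no-enzyme and uninhibited controls.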
TbPYK inhibitor – blocks Trypanosoma brucei pyruvate kinase. 410,000 compounds, 0.12% hits. AID 624173. TbPYK enzyme, Kinase-Glo Plus ATP luminescence, 45 min. Q57TT1. Potency, µM (titrated, usually from 76.8 µM), for inactives: at the highest dose activity, negative = inhibition, usual class: inhibitors; note: potency is the fitted concentration of half-maximal effect; % is set by controls: 0 for no effect and ±100 for the full control effect; nearly all actives have a fitted effect of over 50% in size
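Readout: single end-point luminescence (Kinase-Glo Plus, 10 min). Reaction conditions were TbPYK/substrate plus 130 uM ADP, 45 min at RT, pH 7.2 TEA buffer. No-enzyme wells served as controls, and data were normalized before concentration-response fitting.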
Giardia growth – Giardia lamblia growth inhibition | Potency, µM (top dose mostly 57.5 µM), for inactives: at the top dose activity change, negative = inhibition, most hits filed as inhibitors | AID 2785 | 1,500 compounds, 5% hits | shares compounds with Giardia FBPA inh-1 | Giardia lamblia trophozoite growth inhibition;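 note: potency is the fitted concentration of half-maximal effect; trophozoites exposed to compound for 48 h at 37 °C; % is set by controls: 0 for no effect and ±100 for the full control effect; nearly all actives have a fitted effect of over 70% in size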
Mammalian tox – mammalian cytotoxicity of Giardia aldolase inhibitor hits; AID 2786; 1,500 compounds, 4% hits; Potency, µM (highest dose often 57.5 µM), for inactives: at the top dose viability change, negative = toxicity, most hits filed as inhibitors; shares compounds with Giardia FBPA inh-1; mammalian cell viability counter-screen, qHTS;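 note: Chinese hamster ovary cells used as mammalian cytotoxicity surrogate; viability measured as cellular ATP by luminescence; potency is the fitted concentration of half-maximal effect; compound exposure lasted 48 h before reading; % is set by controls: 0 for no effect and ±100 for the full control effect; nearly all actives have a fitted effect of over 60% in size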
Giardia FBPA inh-2 – confirmation of Giardia fructose-bisphosphate aldolase inhibitors | Potency, µM (titrated, usually from 57.5 µM), inactives show top-dose activity change, negative = inhibition, actives largely listed as inhibitors | shares compounds with Giardia FBPA inh-1 | purified Giardia aldolase enzyme activity, qHTS | AID 2787 | 1,500 compounds, 5% hits; note: potency is the fitted concentration of half-maximal effect; % is set by controls: 0 for no effect and ±100 for the full control effect; nearly all actives have a fitted effect of over 45% in size
Rabbit FBPA inh – selectivity test for Giardia aldolase inhibitors: rabbit aldolase | shares compounds with Giardia FBPA inh-1 | 1,500 compounds, 4% hits | AID 2794 | Rabbit muscle FBPA enzyme inhibition, selectivity counter-screen | Potency, µM (series often up to 57.5 µM), for inactives: at the top dose activity, negative = inhibition, hits mostly inhibitors; note: potency is the fitted concentration of half-maximal effect; % is set by controls: 0 for no effect and ±100 for the full control effect; nearly all actives have a fitted effect of over 60% in size
GAPDH counter – counter-screen for Giardia aldolase inhibitors: GAPDH coupling enzyme; GAPDH coupling enzyme counterscreen, biochemical, qHTS; AID 2795; shares compounds with Giardia FBPA inh-1; 1,500 compounds, 6% hits; Potency, µM (series often up to 57.5 µM), without a hit: at the highest dose activity change, negative = inhibition, most hits filed as inhibitors; note: potency is the fitted concentration of half-maximal effect; % is set by controls: 0 for no effect and ±100 for the full control effect; nearly all actives have a fitted effect of over 55% in size
The depositor's hits bear a star; ? = inconclusive; / = not tested or not shown; [ ] = another dose, or the depositor's remark. The entries come from a sample that favours hits as a whole. Unless noted, calls come from the whole dose curve; as a rule, active = well fitted curve in the direction sought with a large enough effect; inconclusive = small, poorly fitted or top-dose-only effect, or another doubt; inactive = no such curve, though single readings can be large; an effect the other way counts as inactive or inconclusive.

SMILES	Cycloheximide cs	Shiga inhibitor	RE007 growth inh	Giardia FBPA inh-1	LmPK inh	TbPYK inhibitor	Giardia growth	Mammalian tox	Giardia FBPA inh-2	Rabbit FBPA inh	GAPDH counter
Cc1nc(SCC(=O)c2ccc(F)cc2)n[nH]1	8	50	-16%	28µM*	17%	?	16%[10.4 µM]	14%	6%	-4%	8%
CCn1nc(C)cc1-c1n[nH]c(=S)n1N	-3	-26	-8%	7.1µM*	2%	?	17%	21%	7%	-3%	14%
CCOC(=O)c1c(S(=O)(=O)N2CCN(c3cc(Cl)ccc3C)CC2)c(C)n(C)c1C	/	/	/	/	/	0%	/	/	/	/	/
CCc1ccc(CN(Cc2ccco2)c2cnc(S(C)(=O)=O)nc2C(=O)Nc2ccc(C)c(Cl)c2)cc1	/	/	/	/	/	2%	/	/	/	/	/
CC/C(=N\Nc1ccc([N+](=O)[O-])cc1[N+](=O)[O-])c1ccc(O)cc1	-3	3	-16%	1%	-4%	-4%	/	/	/	/	/
O=C(Nc1nnc(-c2ccco2)o1)c1ccc(N2C(=O)CCC2=O)cc1	1	-5	-8%	18µM*	0%	-3%	60%	18%	8%	3%	4%
CCC(=O)N1CCCc2cc(S(=O)(=O)N3CCC(C(=O)NCc4ccc(F)cc4)CC3)ccc21	/	/	/	/	/	4%	/	/	/	/	/
CCc1cc2c(nc1CC)CCN(CC/C(C)=N/OC[C@@H](O)[C@@H]1O[C@@H]3OC(C)(C)O[C@@H]3[C@H]1O)C2	/	/	/	-2%[12.9 µM]	/	/	/	/	/	/	/
COC(=O)c1ccc(-n2c(C)cc(C(=O)CSc3ccc(NC(C)=O)cc3)c2C)cc1	-3	-7	28%	-4%	2%	-17%	/	/	/	/	/
CCN1CCN(CC(=O)Nc2c(OC)cccc2OC)CC1	-3	-4	-20%	13µM*	-6%	3%	7%[10.4 µM]	-1%	-1%	-2%	5%
C=CCSc1n[nH]c(-c2cccs2)n1	9	56	-14%	13µM*	1%	-16%	-22%	6%	3%	-1%	3%
CN(C(=O)c1ccccc1C(=O)OCC(=O)Nc1ccc(OC(F)F)cc1)c1ccccc1	/	/	-2%	/	/	2%	/	/	/	/	/
O=C(NCc1cccs1)c1ccc2c(c1)sc1nc(-c3ccccc3)cn12	/	/	/	/	/	3%	/	/	/	/	/
Cc1nn(-c2ccc(N3CCOCC3)nn2)c(C)c1CCC(=O)NCc1ccc(OC(C)C)cc1	/	/	/	/	/	5%	/	/	/	/	/
O=C1NC(=O)N(c2ccccc2)C(=O)/C1=C\c1ccc([N+](=O)[O-])o1	-1	-7	/	20µM*	-17%	/	-22%	7%	-26%	-25%	-19%
COc1cccc(NC2=C(C#N)C(=O)NC(c3cccc(OC)c3O)S2)c1 (stereo not given)	19*	61	9%	16µM*	2%	-9%	?	3%	?	-2%	-25%
CS(=O)(=O)N1CCC2(CCN(Cc3ccncc3)CC2)CC1	/	/	/	-2%	/	2%	/	/	/	/	/
O=C(NCCCNCCCNC(=O)c1ccc(/C=N/O)nc1)c1ccc(/C=N/O)nc1	-2	-6	8%	4µM*	-1%	6%	-18%[38.3 µM]	2%	-9%	-4%	-25%
c1ccc2cc(OCCCn3ccnc3)ccc2c1	17*	17	-1%	22µM*	-2%	7%	106%	0%	0%	3%	13%
COc1ccc(Oc2cc(F)nc(N)n2)cc1	-1	1	0%	0%	-2%	-6%	/	/	/	/	/
O=C(NC(=S)N(CCO)Cc1ccccc1)c1ccc(S(=O)(=O)N2CCCC2)cc1	-2	-4	-15%	8.9µM*	4%	-1%	0%[10.4 µM]	7%	4%	8%	10%
COc1ccc(C(=O)NC(=S)Nc2ccc(CN3CCOCC3)cc2)cc1Br	-1	-5	-3%	?	2%	-12%	/	/	/	/	/
O=C(Nc1ccccc1N1CCCCC1)c1cccc(Cl)c1	-3	2	-18%	-2%	1%	3%	/	/	/	/	/
CCOc1ccc(C2C=C(c3ccc(C)cc3)Nc3nnnn32)cc1 (stereo not given)	-5	-10	-1%	13%	10%	-7%	/	/	/	/	/
C/C(=N/NC(=O)CSCc1ccc(Cl)cc1)c1cccc(NC(=O)c2ccccc2)c1	8	1	7%	7%	1%	-4%	/	/	/	/	/
SMILES	Cycloheximide cs	Shiga inhibitor	RE007 growth inh	Giardia FBPA inh-1	LmPK inh	TbPYK inhibitor	Giardia growth	Mammalian tox	Giardia FBPA inh-2	Rabbit FBPA inh	GAPDH counter
O=C(CSc1ncnc2nc[nH]c12)c1ccc(Cl)cc1	11*	25*	2%	14µM*	1%	-30%	-7%[10.4 µM]	-7%	-1%	-5%	9%
O=C(N/N=C/C=C/c1ccco1)c1cnccn1	13	31	5%	20µM*	11%	-6%	3%[10.4 µM]	12%	?	-11%	?
CC(=O)c1cccc(NC(=S)N2CCc3ccccc32)c1	63*	157*	19%	25µM*	-8%	-5%	27%	0%	4%	1%	16%
Oc1ccc(/C=N/N=C(c2ccccc2)c2ccccc2)c(O)c1O	18*	27	?	5.6µM*	2%	?	15%[10.4 µM]	-11%	10µM*	?	?
COc1ccc(NC(=O)C(NCC(C)C)c2ccccc2)cc1Cl (stereo not given)	-3	-7	-11%	14µM*	-1%	-3%	?	2%	8%	20%	2%
CC(C)NCC(O)c1ccc(O)c(O)c1 (stereo not given)	-3	-5	-9%[18.4 µM]	11µM*	-18%	4%	15%	7%	?	?	-23%
COc1ccccc1CN1CCCC2(CCN(C(=O)c3cnccn3)CC2)C1	/	/	/	10%	/	-3%	/	/	/	/	/
CCOCCc1nn2c(=O)cc(COC(=O)c3cccc(C)c3)nc2s1	/	/	/	/	/	0%	/	/	/	/	/
Cc1ccc(OCCCn2ccnc2)c(Br)c1	20*	33	-5%	18µM*	-4%	14%	-8%[10.4 µM]	19%	2%	14%	3%
COC(=O)c1[nH]c(C)c(/C(O)=C2\C(=O)C(=O)N(CCN3CCOCC3)C2c2cccs2)c1C (stereo not given)	-4	-14	8%	-7%	6%	4%	/	/	/	/	/
CCC(=O)NC(=S)Nc1ccc(Cl)cn1	26	5	-9%	-16%	-4%	-6%	/	/	/	/	/
